The full data set covers some 7,900 targets. This sample favours those with a hit. About 0.6% of all pairs of compound and target were hits. Values without a mark were called inactive.
Key:
Assay in all cases: log2 fold change, soluble protein after heating vs DMSO (PISA); higher = thermal stabilisation; K562 cells, 10 uM, 30 min; active = over 0.2 and 3.5 SD of the protein, either way, in both replicates (recomputed)
[1] = compound: CS(=O)(=O)c1ccc(-c2cnc(N)c(C(=O)Nc3ccccc3)n2)cc1
Outline: (§1)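 K562 cells (2×10^6 cells/mL) were treated with 10 μM compound for 30 min, and aliquots were heated for 3 min over 48°C-58°C. Pooled aliquots were extracted in PBS with 0.5% NP-40 at 4°C, and the supernatant after 21,000xg for 90 min was measured by TMTpro 16plex LC-MS/MS with channel sums equalised. Reported thermal stability, relative to control samples and from duplicates, is a log2 fold change.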

[2] = compound: C[C@@H](Oc1cc(-c2cnn(C3CCNCC3)c2)cnc1N)c1c(Cl)ccc(F)c1Cl [crizotinib]
Outline: as §1

[3] = compound: C[C@@H]1COCCN1C2=NC(=NC(=C2)C3(CC3)S(=O)(=O)C)C4=C5C=CNC5=CC=C4
Outline: as §1

[4] = compound: C[C@H](C1=CC=C(C=C1)C(=O)NC2=C3C=CNC3=NC=C2)N
Outline: as §1

[5] = compound: C[C@H](Nc1ncnc2nc[nH]c12)c1cc2cccc(Cl)c2c(=O)n1-c1ccccc1 [duvelisib]
Outline: as §1

[6] = compound: Cc1cc(Nc2cc(CN3CCOCC3)c3nc(C)c(Cc4ccc(Cl)cc4F)n3n2)n[nH]1 [gandotinib]
Outline: as §1

[7] = compound: Cc1cc(Nc2cc(N3CCN(C)CC3)nc(Sc3ccc(NC(=O)C4CC4)cc3)n2)n[nH]1 [tozasertib]
Outline: as §1

[8] = compound: Cc1cc(SCc2sc(-c3ccc(C(F)(F)F)cc3)nc2C)ccc1OCC(=O)O
Outline: as §1

[9] = compound: Cc1ccc(-n2nc(C(C)(C)C)cc2NC(=O)Nc2ccc(OCCN3CCOCC3)c3ccccc23)cc1 [doramapimod]
Outline: as §1

[10] = compound: Cc1ccc(C(=O)N(CCCN)[C@@H](c2nc3cc(Cl)ccc3c(=O)n2Cc2ccccc2)C(C)C)cc1 [ispinesib]
Outline: as §1

[11] = compound: Cc1ccc(NC(=O)c2ccc(CN3CC[C@H](N(C)C)C3)c(C(F)(F)F)c2)cc1Nc1nccc(-c2cncnc2)n1 [bafetinib]
Outline: as §1

[12] = compound: Cc1cccc(CC(=O)N2CCc3c2ccc(-c2cn(C)c4ncnc(N)c24)c3F)n1
Outline: as §1

[13] = compound: Cc1cn(-c2cc(NC(=O)c3ccc(C)c(Nc4nccc(-c5cccnc5)n4)c3)cc(C(F)(F)F)c2)cn1 [nilotinib]
Outline: as §1

[14] = compound: Cc1nc(Nc2n[nH]c3c2CN(C(=O)N[C@H](CN(C)C)c2ccccc2)C3(C)C)c2sccc2n1
Outline: as §1

[15] = compound: Cc1nc(Nc2ncc(C(=O)Nc3c(C)cccc3Cl)s2)cc(N2CCN(CCO)CC2)n1 [dasatinib]
Outline: as §1

[16] = compound: Cc1ncc(-c2ccnc(Nc3ccc(S(C)(=O)=O)cc3)n2)n1C(C)C
Outline: as §1

[17] = compound: Cn1cc(-c2ccc3c(c2)CCN3C(=O)Cc2cccc(C(F)(F)F)c2)c2c(N)ncnc21
Outline: as §1

[18] = compound: Cn1cc(-c2ccc3nnc(C(F)(F)c4ccc5ncccc5c4)n3n2)cn1
Outline: as §1

[19] = compound: Cn1cncc1[C@@](N)(c1ccc(Cl)cc1)c1ccc2c(c1)c(-c1cccc(Cl)c1)cc(=O)n2C [tipifarnib]
Outline: as §1

[20] = compound: FC(F)(F)c1ccc(/C=C/c2nc(COc3ccc(CCCCn4ccnn4)cc3)co2)cc1 [mubritinib]
Outline: as §1

UniProt Q330K2, sequence (Q330K2 whole entry, looked up): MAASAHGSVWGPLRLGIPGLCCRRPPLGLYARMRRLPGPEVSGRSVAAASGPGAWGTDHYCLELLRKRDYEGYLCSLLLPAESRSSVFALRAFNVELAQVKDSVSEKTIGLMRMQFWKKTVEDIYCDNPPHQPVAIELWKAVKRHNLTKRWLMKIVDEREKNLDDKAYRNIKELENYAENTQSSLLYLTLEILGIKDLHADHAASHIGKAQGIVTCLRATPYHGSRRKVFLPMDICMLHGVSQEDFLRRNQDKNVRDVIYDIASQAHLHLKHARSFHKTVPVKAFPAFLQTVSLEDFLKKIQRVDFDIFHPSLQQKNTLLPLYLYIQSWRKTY
UniProt Q9H3P2, sequence (Q9H3P2 whole entry, looked up): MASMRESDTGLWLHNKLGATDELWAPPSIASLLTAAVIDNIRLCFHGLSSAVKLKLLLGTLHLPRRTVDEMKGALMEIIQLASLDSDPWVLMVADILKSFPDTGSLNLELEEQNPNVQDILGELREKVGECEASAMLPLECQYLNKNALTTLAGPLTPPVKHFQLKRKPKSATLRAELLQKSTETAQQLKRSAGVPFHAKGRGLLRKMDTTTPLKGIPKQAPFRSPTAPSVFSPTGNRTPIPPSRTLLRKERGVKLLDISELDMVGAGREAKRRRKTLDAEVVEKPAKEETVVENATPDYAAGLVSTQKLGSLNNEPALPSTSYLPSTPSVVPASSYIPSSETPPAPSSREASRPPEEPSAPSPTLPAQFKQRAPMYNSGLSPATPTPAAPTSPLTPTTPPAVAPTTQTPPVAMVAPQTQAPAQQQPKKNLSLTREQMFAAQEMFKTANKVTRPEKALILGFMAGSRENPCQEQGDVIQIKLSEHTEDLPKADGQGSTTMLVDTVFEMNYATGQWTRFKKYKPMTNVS
UniProt Q16656, sequence (Q16656 whole entry, looked up): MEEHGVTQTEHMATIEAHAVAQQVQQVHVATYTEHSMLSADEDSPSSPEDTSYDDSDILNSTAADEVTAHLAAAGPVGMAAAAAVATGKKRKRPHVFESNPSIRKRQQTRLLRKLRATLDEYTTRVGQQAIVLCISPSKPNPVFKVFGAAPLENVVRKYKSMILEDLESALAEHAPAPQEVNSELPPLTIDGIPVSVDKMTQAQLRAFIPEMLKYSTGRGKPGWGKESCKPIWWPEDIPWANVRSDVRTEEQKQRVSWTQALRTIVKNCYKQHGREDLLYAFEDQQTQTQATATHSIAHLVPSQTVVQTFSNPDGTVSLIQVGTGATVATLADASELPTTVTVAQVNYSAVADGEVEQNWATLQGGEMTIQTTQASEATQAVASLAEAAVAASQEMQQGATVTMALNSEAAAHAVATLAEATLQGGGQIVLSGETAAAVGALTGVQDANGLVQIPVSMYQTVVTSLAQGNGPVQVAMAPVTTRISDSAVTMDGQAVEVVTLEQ
UniProt Q12968, sequence (Q12968 whole entry, looked up): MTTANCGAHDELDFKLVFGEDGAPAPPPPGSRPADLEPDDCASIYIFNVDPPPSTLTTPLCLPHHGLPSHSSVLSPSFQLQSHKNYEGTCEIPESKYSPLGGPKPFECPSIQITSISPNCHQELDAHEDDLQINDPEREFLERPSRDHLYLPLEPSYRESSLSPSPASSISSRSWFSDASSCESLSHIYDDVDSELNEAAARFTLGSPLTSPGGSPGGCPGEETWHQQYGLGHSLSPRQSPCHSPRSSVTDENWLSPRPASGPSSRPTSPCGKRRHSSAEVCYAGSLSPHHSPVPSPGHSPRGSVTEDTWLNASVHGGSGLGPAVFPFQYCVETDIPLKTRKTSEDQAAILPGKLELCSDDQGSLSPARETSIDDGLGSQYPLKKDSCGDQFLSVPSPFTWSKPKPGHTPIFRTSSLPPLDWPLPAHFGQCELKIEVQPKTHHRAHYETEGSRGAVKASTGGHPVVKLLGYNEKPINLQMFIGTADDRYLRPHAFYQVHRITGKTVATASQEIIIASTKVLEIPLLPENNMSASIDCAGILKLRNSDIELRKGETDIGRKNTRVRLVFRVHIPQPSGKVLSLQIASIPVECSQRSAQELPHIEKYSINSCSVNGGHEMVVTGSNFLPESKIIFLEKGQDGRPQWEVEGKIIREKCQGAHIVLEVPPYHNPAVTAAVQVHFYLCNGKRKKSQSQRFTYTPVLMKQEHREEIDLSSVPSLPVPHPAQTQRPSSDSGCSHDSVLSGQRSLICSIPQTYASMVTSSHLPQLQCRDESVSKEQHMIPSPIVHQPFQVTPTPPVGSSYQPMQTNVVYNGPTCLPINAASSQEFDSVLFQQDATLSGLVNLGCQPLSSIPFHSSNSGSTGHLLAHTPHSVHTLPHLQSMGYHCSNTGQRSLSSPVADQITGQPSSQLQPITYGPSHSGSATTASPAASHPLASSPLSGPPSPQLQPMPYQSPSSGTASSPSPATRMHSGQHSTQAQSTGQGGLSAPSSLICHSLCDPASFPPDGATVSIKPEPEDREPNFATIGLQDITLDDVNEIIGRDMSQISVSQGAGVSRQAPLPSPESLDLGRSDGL
UniProt O43181, sequence (O43181 whole entry, looked up): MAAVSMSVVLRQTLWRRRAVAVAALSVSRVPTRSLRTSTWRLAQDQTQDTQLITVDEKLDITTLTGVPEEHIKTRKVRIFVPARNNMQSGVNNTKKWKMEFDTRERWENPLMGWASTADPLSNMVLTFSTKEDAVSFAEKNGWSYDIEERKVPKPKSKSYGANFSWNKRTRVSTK
UniProt P49116, sequence (P49116 whole entry, looked up): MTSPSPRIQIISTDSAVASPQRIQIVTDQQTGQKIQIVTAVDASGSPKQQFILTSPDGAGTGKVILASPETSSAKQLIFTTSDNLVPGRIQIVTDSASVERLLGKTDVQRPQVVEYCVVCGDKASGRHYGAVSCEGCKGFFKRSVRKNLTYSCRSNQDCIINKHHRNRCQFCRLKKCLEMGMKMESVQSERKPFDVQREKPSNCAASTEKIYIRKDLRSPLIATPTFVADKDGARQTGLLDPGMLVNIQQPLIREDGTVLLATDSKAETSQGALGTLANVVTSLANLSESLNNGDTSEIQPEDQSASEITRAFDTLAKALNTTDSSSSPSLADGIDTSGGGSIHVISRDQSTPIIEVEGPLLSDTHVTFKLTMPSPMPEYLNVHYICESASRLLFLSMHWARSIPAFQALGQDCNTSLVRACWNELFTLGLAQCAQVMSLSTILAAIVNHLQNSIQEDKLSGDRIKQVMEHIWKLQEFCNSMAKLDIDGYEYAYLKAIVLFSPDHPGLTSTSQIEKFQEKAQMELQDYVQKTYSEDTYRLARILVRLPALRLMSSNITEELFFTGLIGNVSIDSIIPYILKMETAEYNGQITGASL
UniProt Q96I59, sequence (Q96I59 whole entry, looked up): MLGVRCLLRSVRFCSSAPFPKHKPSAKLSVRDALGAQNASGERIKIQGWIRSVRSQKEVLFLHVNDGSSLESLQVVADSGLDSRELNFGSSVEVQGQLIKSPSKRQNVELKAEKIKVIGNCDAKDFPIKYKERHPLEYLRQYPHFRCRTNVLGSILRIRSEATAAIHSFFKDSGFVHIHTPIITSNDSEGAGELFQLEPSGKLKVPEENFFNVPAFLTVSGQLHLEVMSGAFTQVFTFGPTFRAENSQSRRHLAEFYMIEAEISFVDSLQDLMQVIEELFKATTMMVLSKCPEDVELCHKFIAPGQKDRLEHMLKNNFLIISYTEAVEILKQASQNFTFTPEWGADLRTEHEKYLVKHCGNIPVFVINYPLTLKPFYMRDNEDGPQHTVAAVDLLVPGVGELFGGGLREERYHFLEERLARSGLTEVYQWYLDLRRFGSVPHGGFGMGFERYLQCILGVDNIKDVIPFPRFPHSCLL
UniProt Q9HBL8, sequence (Q9HBL8 whole entry, looked up): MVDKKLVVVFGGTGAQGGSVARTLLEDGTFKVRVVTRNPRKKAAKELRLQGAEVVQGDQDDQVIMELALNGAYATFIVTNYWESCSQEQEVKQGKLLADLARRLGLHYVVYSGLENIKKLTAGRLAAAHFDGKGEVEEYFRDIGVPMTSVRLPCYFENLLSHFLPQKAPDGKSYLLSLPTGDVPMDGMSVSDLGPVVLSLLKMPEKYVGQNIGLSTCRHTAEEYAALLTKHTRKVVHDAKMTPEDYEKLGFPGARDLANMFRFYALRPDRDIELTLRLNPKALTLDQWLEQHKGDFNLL
UniProt Q96BN8, sequence (Q96BN8 whole entry, looked up): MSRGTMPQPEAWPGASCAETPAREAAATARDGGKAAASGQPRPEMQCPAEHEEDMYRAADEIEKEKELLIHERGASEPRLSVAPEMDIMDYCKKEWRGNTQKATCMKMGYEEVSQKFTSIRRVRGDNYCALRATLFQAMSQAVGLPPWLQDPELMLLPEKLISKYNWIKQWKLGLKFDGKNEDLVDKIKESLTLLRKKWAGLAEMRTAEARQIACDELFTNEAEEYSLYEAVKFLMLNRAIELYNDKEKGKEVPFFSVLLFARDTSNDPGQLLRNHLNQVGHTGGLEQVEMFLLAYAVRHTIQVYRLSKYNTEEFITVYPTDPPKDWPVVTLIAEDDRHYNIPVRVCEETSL
UniProt Q9ULX3, sequence (Q9ULX3 whole entry, looked up): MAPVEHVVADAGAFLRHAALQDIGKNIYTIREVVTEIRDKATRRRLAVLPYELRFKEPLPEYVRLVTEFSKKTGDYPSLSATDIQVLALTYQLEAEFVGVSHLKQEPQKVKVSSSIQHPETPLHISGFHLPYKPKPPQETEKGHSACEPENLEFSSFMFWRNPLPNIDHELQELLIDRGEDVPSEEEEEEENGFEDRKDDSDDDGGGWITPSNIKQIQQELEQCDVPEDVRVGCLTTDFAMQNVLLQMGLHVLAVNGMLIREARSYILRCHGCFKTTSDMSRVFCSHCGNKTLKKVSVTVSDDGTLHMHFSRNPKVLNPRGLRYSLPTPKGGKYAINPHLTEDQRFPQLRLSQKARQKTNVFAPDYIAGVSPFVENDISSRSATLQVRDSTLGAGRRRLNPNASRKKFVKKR

| Target | log2 fold change [1] | log2 fold change [2] | log2 fold change [3] | log2 fold change [4] | log2 fold change [5] | log2 fold change [6] | log2 fold change [7] | log2 fold change [8] | log2 fold change [9] | log2 fold change [10] | log2 fold change [11] | log2 fold change [12] | log2 fold change [13] | log2 fold change [14] | log2 fold change [15] | log2 fold change [16] | log2 fold change [17] | log2 fold change [18] | log2 fold change [19] | log2 fold change [20] |
| --- | --- | --- | --- | --- | --- | --- | --- | --- | --- | --- | --- | --- | --- | --- | --- | --- | --- | --- | --- | --- |
| NSDHL (UniProt Q15738) | 0.04 | 0.314 (active) | 0.045 | -0.105 | 0.024 | 0.239 | 0.083 | 0.058 | 0.22 (active) | -0.016 | 0.006 | 0.014 | 0.033 | -0.021 | 0.054 | 0.001 | 0.11 | 0.133 | 0.029 | 0.164 |
| NOB1 (UniProt Q9ULX3) | 0.012 | -0.142 | -0.033 | 0.15 | -0.046 | 0.019 | -0.067 | 0.113 | 0 | -0.038 | 0.014 | 0.093 | -0.044 | -0.005 | -0.054 | -0.045 | -0.003 | 0.059 | -0.106 | -0.043 |
| NFATC3 (UniProt Q12968) | -0.06 | -0.179 | 0.014 | -0.04 | -0.012 | -0.161 | -0.039 | 0.091 | 0.066 | 0.256 | 0.041 | -0.064 | -0.121 | -0.316 | -0.042 | -0.3 | -0.073 | 0.191 | 0.01 | -0.01 |
| NUP160 (UniProt Q12769) | 0.017 | -0.014 | 0.034 | -0.027 | 0.024 | -0.06 | 0.078 | 0.007 | 0.019 | 0.044 | -0.127 | 0.043 | -0.078 | -0.136 | -0.045 | -0.06 | -0.025 | -0.034 | -0.042 | -0.042 |
| NRF1 isoform 4 (UniProt Q16656) | 0.03 | 0.071 | 0.275 | -0.107 | 0.053 | -0.125 | 0.074 | 0.017 | -0.003 | -0.004 | -0.057 | 0.023 | -0.099 | -0.152 | -0.123 | -0.042 | 0.054 | -0.096 | 0.022 | 0.035 |
| NARS2 (UniProt Q96I59) | 0.038 | -0.099 | 0.125 | -0.061 | 0.037 | 0.02 | -0.051 | -0.028 | -0.009 | -0.401 (active) | -0.108 | 0.034 | -0.063 | 0.069 | -0.05 | 0.005 | 0.084 | 0.047 | -0.004 | -0.009 |
| NCOR1 (UniProt O75376) | -0.078 | 0.017 | 0.15 | -0.064 | 0.063 | -0.007 | 0.004 | -0.061 | -0.044 | 0.004 | -0.009 | -0.056 | 0.182 | -0.046 | -0.091 | 0.058 | 0.041 | -0.049 | 0.103 | 0.041 |
| NR2C2 isoform 2 (UniProt P49116) | 0.016 | 0.063 | 0.054 | -0.076 | 0.066 | -0.047 | 0.081 | 0.022 | 0.011 | 0.009 | -0.093 | 0.027 | -0.033 | -0.091 | -0.026 | 0.021 | -0.003 | -0.038 | -0.184 | 0.026 |
| NIPSNAP2 (UniProt O75323) | -0.014 | 0.083 | 0.068 | -0.041 | 0.019 | 0.057 | -0.084 | 0.105 | -0.106 | 0.162 | 0.02 | -0.012 | 0.082 | -0.003 | 0.05 | -0.033 | 0.185 | 0.025 | -0.058 | 0.041 |
| NUP107 (UniProt P57740) | 0.101 | -0.067 | -0.083 | -0.062 | 0.031 | -0.229 | 0.028 | 0.093 | 0.11 | -0.018 | -0.013 | 0.716 (active) | -0.027 | -0.012 | -0.12 | -0.145 | -0.077 | -0.008 | -0.026 | -0.036 |
| NDUFAF6 (UniProt Q330K2) | -0.052 | -0.197 | 0.182 | -0.025 | 0.144 | -0.167 | -0.051 | 0.027 | -0.065 | -0.273 | -0.178 | 0.014 | 0.01 | -0.096 | -0.064 | 0.017 | 0.01 | 0 | -0.11 | 0.028 |
| NELFA (UniProt Q9H3P2) | -0.01 | 0.082 | 0.198 | -0.011 | 0.118 | 0.004 | 0.142 | 0.234 | -0.014 | -0.068 | -0.145 | 0.027 | 0.032 | -0.311 | -0.112 | -0.152 | 0.015 | 0.018 | -0.141 | -0.034 |
| NDUFS4 (UniProt O43181) | -0.035 | -0.089 | -0.027 | 0.086 | -0.086 | 0.164 | -0.098 | -0.058 | 0.018 | -0.216 | -0.083 | 0.017 | 0.039 | 0.015 | 0.087 | -0.047 | 0.025 | -0.049 | 0.202 | 0.058 |
| OTULIN (UniProt Q96BN8) | -0.099 | -0.079 | 0.04 | 0.036 | -0.027 | -0.088 | 0.098 | 0.073 | -0.095 | -0.208 | -0.039 | 0.066 | -0.091 | -0.124 | -0.169 | 0.033 | -0.051 | 0.235 | -0.081 | 0.152 |
| NMRAL1 (UniProt Q9HBL8) | 0.228 | 0.469 | 0.054 | 0.04 | 0.046 | -0.169 | -0.056 | -0.009 | 0.001 | -0.103 | 0.806 (active) | -0.026 | 1.29 (active) | 0.024 | -0.071 | -0.018 | 0.031 | 0.962 (active) | -0.035 | -0.145 |
| MRPS10 (UniProt P82664) | 0.028 | 0.005 | -0.033 | 0.08 | -0.005 | 0.019 | 0.002 | 0.002 | 0.029 | -0.265 (active) | 0.057 | 0.119 | -0.097 | 0.006 | -0.005 | -0.046 | 0.002 | -0.096 | -0.104 | 0.1 |
